We go through 3 compounds from PubChem BioAssay (EPA / NIEHS).

Details in all cases: mRNA level, 48 h; actives raise or lower the signal
Read-out in assay [1]: Insulin Like Growth Factor 1 (IGF1), IGF1 (gene 3479)
Description: LTEA_HepaRG_IGF1: Life Technologies and Expression Analysis (LTEA) Assay for Insulin Like Growth Factor 1 (IGF1) using HepaRG (AID 2283506). In short, it runs like this: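 Differentiated human HepaRG cells were dosed for 48 h in serum-free induction medium with 0.5% DMSO, eight half-log concentrations up to 100 uM, in duplicate. IGF1 mRNA was quantified by qRT-PCR normalized to ACTB, GAPDH, POLR2A; bidirectional fitting versus DMSO.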

Read-out in assay [2]: Intercellular Adhesion Molecule 1 (ICAM1), ICAM1 (gene 3383)
Description: LTEA_HepaRG_ICAM1: Life Technologies and Expression Analysis (LTEA) Assay for Intercellular Adhesion Molecule 1 (ICAM1) using HepaRG (AID 2283507). In short, it runs like this:
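Using the human liver line HepaRG, compounds are tested in duplicate over 48 h at concentrations up to 100 uM. Expression is determined by TaqMan qRT-PCR, normalized to endogenous controls, and analysed relative to 0.5% DMSO vehicle.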

Read-out in assay [3]: Insulin-like growth factor-binding protein 1 (IGFBP1), IGFBP1 (gene 3484)
Description: LTEA_HepaRG_IGFBP1: Life Technologies and Expression Analysis (LTEA) Assay for Insulin-like growth factor-binding protein 1 (IGFBP1) using HepaRG (AID 2283508). In short, it runs like this: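 HepaRG, 48 h, 8 conc. (max 100 uM, half-log), duplicates, 0.5% DMSO. Readout: TaqMan qRT-PCR, ACTB/GAPDH/POLR2A normalisation. Fit: bidirectional vs DMSO.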

Read-out in assay [4]: Interleukin 6 (IL6), IL6 (gene 3569)
Description: LTEA_HepaRG_IL6: Life Technologies and Expression Analysis (LTEA) Assay for Interleukin 6 (IL6) using HepaRG (AID 2283509). Summed up:
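Differentiated human HepaRG cells, plated 48 h then switched to serum-free induction medium, were exposed in duplicate for 48 h to eight half-log concentrations up to 100 uM in 0.5% DMSO. IL6 mRNA measured by qRT-PCR, normalized to ACTB/GAPDH/POLR2A.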

Read-out in assay [5]: Interleukin 6 Receptor (IL6R), IL6R (gene 3570)
Description: LTEA_HepaRG_IL6R: Life Technologies and Expression Analysis (LTEA) Assay for Interleukin 6 Receptor (IL6R) using HepaRG (AID 2283510).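 For AC50: TaqMan qRT-PCR signal normalized to ACTB GAPDH and POLR2A housekeeping genes.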 In short, it runs like this:
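Differentiated human HepaRG cells, plated 48 h then switched to serum-free induction medium, were dosed in duplicate for 48 h at eight half-log concentrations up to 100 uM in 0.5% DMSO. IL6R mRNA quantified by qRT-PCR, normalized to ACTB/GAPDH/POLR2A; bidirectional fit versus DMSO.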

Read-out in assay [6]: Potassium channel subfamily K member 1 (KCNK1), KCNK1 (gene 3775)
Description: LTEA_HepaRG_KCNK1: Life Technologies and Expression Analysis (LTEA) Assay for Potassium channel subfamily K member 1 (KCNK1) using HepaRG (AID 2283511). In short, it runs like this:
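Differentiated human HepaRG cells in serum-free induction medium were exposed in duplicate for 48 h to 8 half-log concentrations up to 100 uM in 0.5% DMSO. KCNK1 mRNA was measured by TaqMan qRT-PCR, normalized to ACTB, GAPDH and POLR2A, and fitted bidirectionally versus DMSO.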

Read-out in assay [7]: Keratin 19 (KRT19), KRT19 (gene 3880)
Description: LTEA_HepaRG_KRT19: Life Technologies and Expression Analysis (LTEA) Assay for Keratin 19 (KRT19) using HepaRG (AID 2283512). Summed up: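 Readout is qRT-PCR of KRT19 mRNA, normalized to ACTB, GAPDH and POLR2A, from HepaRG cells treated 48 h with eight-point half-log dilutions topping at 100 uM. Activity in either direction is scored relative to 0.5% DMSO vehicle.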

Read-out in assay [8]: JUN Transcription Factor, JUN (gene 3725)
Description: LTEA_HepaRG_JUN: Life Technologies and Expression Analysis (LTEA) Assay for JUN Transcription Factor using HepaRG (AID 2283513). Summed up: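 Differentiated HepaRG cells were exposed to chemicals for 48 h in serum-free induction medium, 8 concentrations from 100 uM in half-log steps, 0.5% DMSO vehicle, in duplicate. JUN mRNA was quantified by TaqMan qRT-PCR, normalized to ACTB, GAPDH, POLR2A.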

Read-out in assay [9]: Lipase C (LIPC), LIPC (gene 3990)
Description: LTEA_HepaRG_LIPC: Life Technologies and Expression Analysis (LTEA) Assay for Lipase C (LIPC) using HepaRG (AID 2283514). Summed up: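 Differentiated human HepaRG cells in serum-free induction medium were exposed in duplicate for 48 h to eight concentrations (top 100 uM, half-log steps, 0.5% DMSO). LIPC mRNA was quantified by TaqMan qRT-PCR, normalized to ACTB, GAPDH and POLR2A, with bidirectional fitting versus DMSO.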

Read-out in assay [10]: Lipoprotein lipase (LPL), LPL (gene 4023)
Description: LTEA_HepaRG_LPL: Life Technologies and Expression Analysis (LTEA) Assay for Lipoprotein lipase (LPL) using HepaRG (AID 2283515). In short, it runs like this:
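Differentiated human HepaRG cells in serum-free induction medium were exposed in duplicate for 48 h to eight half-log concentrations (top 100 uM) in 0.5% DMSO. LPL mRNA was quantified by TaqMan qRT-PCR, normalized to ACTB, GAPDH and POLR2A.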

Read-out in assay [11]: MicroRNA 122 (MIR122), gene 406906
Description: LTEA_HepaRG_MIR122: Life Technologies and Expression Analysis (LTEA) Assay for MicroRNA 122 (MIR122) using HepaRG (AID 2283516). Note: the transcript read is the microRNA miR-122. Summed up:
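Differentiated human HepaRG cells were exposed 48 h in serum-free induction medium to eight half-log concentrations (top 100 uM, 0.5% DMSO). Transcript level was measured by TaqMan qRT-PCR, normalized to ACTB, GAPDH and POLR2A, and fitted bidirectionally versus DMSO.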

Read-out in assay [12]: matrix metalloproteinase-10 (MMP10), MMP10 (gene 4319)
Description: LTEA_HepaRG_MMP10: Life Technologies and Expression Analysis (LTEA) Assay for matrix metalloproteinase-10 (MMP10) using HepaRG (AID 2283517). In short, it runs like this:
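HepaRG, collagen I, ~100,000 cells/well; serum-free induction medium; 48 h exposure, duplicate, 8-pt half-log to 100 uM, 0.5% DMSO. Readout: TaqMan qRT-PCR, normalized to ACTB/GAPDH/POLR2A; bidirectional fit vs DMSO.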

Read-out in another assay: MYC, MYC (gene 4609)
Description: LTEA_HepaRG_MYC: Life Technologies and Expression Analysis (LTEA) Assay for MYC using HepaRG (AID 2283518). Summed up: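 Expression changes were scored by TaqMan qRT-PCR with ACTB, GAPDH and POLR2A normalization. Cultures in serum-free induction medium received duplicate 8-point concentration series, highest 100 uM, for 48 h; DMSO (0.5%) served as baseline.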

Read-out in assay [13]: matrix metalloproteinase-3 (MMP3), MMP3 (gene 4314)
Description: LTEA_HepaRG_MMP3: Life Technologies and Expression Analysis (LTEA) Assay for matrix metalloproteinase-3 (MMP3) using HepaRG (AID 2283519). Summed up: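 Differentiated human HepaRG cells, plated 48 h on collagen I, were exposed in duplicate for 48 h in serum-free induction medium to eight half-log concentrations up to 100 uM in 0.5% DMSO. MMP3 mRNA was quantified by TaqMan qRT-PCR, normalised to ACTB, GAPDH and POLR2A.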

Read-out in assay [14]: Paternally Expressed 10 (PEG10), PEG10 (gene 23089)
Description: LTEA_HepaRG_PEG10: Life Technologies and Expression Analysis (LTEA) Assay for Paternally Expressed 10 (PEG10) using HepaRG (AID 2283520). In short, it runs like this: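 Differentiated HepaRG cells, plated 48 h then switched to serum-free induction medium, were exposed in duplicate for 48 h to eight half-log concentrations topping at 100 uM in 0.5% DMSO. PEG10 mRNA was quantified by TaqMan qRT-PCR, normalised to ACTB, GAPDH and POLR2A.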

Read-out in assay [15]: Protein phosphatase 2A (PPP2R4), PTPA (gene 5524)
Description: LTEA_HepaRG_PPP2R4: Life Technologies and Expression Analysis (LTEA) Assay for Protein phosphatase 2A (PPP2R4) using HepaRG (AID 2283522). Summed up:
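Differentiated HepaRG cells in serum-free induction medium were exposed in duplicate for 48 h to eight concentrations, top 100 uM with half-log dilutions, in 0.5% DMSO. PPP2R4 mRNA was quantified by TaqMan qRT-PCR, normalized to ACTB, GAPDH and POLR2A.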

Read-out in assay [16]: Phosphatase and tensin (PTEN), PTEN (gene 5728)
Description: LTEA_HepaRG_PTEN: Life Technologies and Expression Analysis (LTEA) Assay for Phosphatase and tensin (PTEN) using HepaRG (AID 2283523). In short, it runs like this:
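Differentiated human HepaRG cells, plated 48 h then switched to serum-free induction medium, were exposed in duplicate for 48 h to eight half-log concentrations up to 100 uM in 0.5% DMSO. PTEN mRNA measured by TaqMan qRT-PCR, normalized to ACTB/GAPDH/POLR2A, bidirectional fit versus DMSO.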

Read-out in assay [17]: solute carrier (SLC22A1), SLC22A1 (gene 6580)
Description: LTEA_HepaRG_SLC22A1: Life Technologies and Expression Analysis (LTEA) Assay for solute carrier (SLC22A1) using HepaRG (AID 2283524). In short, it runs like this:
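Human HepaRG cells were plated 48 h, switched to serum-free induction medium, then exposed in duplicate for 48 h to 8-point half-log series from 100 uM in 0.5% DMSO. SLC22A1 mRNA measured by qRT-PCR, normalized to ACTB/GAPDH/POLR2A, fitted bidirectionally versus DMSO.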

Read-out in assay [18]: Pyruvate Dehydrogenase Kinase 4 (PDK4), PDK4 (gene 5166)
Description: LTEA_HepaRG_PDK4: Life Technologies and Expression Analysis (LTEA) Assay for Pyruvate Dehydrogenase Kinase 4 (PDK4) using HepaRG (AID 2283525). In short, it runs like this: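 Differentiated human HepaRG cells, pre-cultured 48 h, were exposed in duplicate for 48 h in serum-free induction medium to eight half-log concentrations up to 100 uM in 0.5% DMSO. PDK4 mRNA was quantified by qRT-PCR, normalized to ACTB, GAPDH and POLR2A, bidirectional fitting versus DMSO.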

Read-out in assay [19]: Nuclear factor NF-kappa-B p105 subunit (Homo sapiens) (UniProt P19838)
Description: LTEA_HepaRG_NFKB1: Life Technologies and Expression Analysis (LTEA) Assay for Nuclear Factor Kappa B Subunit 1 (NFKB1) using HepaRG (AID 2283521).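 For outcome: TaqMan qRT-PCR transcript normalised to ACTB GAPDH and POLR2A housekeeping genes.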 In short, it runs like this: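 HepaRG, 48 h exposure; 8-pt half-log series from 100 uM in 0.5% DMSO; duplicates. Readout: NFKB1 mRNA by qRT-PCR (Fluidigm arrays), housekeeping-normalized. Gain/loss fit vs DMSO baseline.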

Activity calls are given as the source filed them. Rule for the calls: active = hit-call score of the fitted dose curve at least 0.9, where 1 is the maximum; inactive = score below 0.9.

Chain of Nuclear factor NF-kappa-B p105 subunit (Homo sapiens) (P19838 whole entry, looked up): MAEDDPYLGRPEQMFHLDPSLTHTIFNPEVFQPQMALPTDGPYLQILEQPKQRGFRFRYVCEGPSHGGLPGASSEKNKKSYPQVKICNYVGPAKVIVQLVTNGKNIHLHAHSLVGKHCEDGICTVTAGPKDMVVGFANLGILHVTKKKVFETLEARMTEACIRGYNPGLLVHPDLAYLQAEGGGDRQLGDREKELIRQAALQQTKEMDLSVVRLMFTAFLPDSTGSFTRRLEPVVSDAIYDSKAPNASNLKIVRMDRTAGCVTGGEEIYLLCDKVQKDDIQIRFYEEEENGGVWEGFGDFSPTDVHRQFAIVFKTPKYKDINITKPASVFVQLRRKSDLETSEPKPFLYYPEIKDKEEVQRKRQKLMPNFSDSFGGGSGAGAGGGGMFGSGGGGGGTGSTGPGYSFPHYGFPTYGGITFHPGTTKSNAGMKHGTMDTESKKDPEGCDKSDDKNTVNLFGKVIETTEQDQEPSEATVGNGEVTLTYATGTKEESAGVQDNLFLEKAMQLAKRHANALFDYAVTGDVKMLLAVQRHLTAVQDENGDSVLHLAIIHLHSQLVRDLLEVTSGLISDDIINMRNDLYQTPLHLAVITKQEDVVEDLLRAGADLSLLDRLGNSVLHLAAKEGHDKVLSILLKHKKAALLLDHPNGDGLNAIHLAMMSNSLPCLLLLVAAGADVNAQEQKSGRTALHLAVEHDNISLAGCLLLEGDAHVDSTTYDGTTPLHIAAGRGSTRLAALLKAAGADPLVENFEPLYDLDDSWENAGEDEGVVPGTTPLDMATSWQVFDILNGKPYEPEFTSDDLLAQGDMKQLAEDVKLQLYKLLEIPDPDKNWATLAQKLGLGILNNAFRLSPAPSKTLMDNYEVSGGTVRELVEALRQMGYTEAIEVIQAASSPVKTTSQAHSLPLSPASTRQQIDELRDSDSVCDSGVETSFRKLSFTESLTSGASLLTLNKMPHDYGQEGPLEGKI

For `FC(F)(F)C(F)(F)C(F)(F)C(F)(F)C(F)(F)C(F)(F)CCI`, the outcome in assay [1], in assay [2], in assay [3], in [4], in [5] and in assay [6] was inactive. In addition, the outcome in assay [7], in assay [8], in assay [9], in assay [10], in [11] and in [12] was inactive. In addition, the outcome was “inactive” with MYC, MYC (gene 4609); “inactive” in assay [13]; “inactive” in assay [14]; “inactive” in [15]; “inactive” in assay [16]; “inactive” in assay [17]. The compound was classed as inactive in [18].
As for `O=C(OCCCCCOC(=O)c1ccccc1)c1ccccc1`, the concentration at half-maximal activity (AC50) in assay [1] was 1.97 µM (active); in assay [2], 3.24 µM (active); in assay [3] it was 1.99 µM (active); in [4] it was 1.02 µM (active); in [5], 1.91 µM (active); in assay [6], 2.57 µM (active). Further, the AC50 in assay [8] was 1.29 µM (active); in assay [9] it was 2.1 µM (active); in [10], 0.973 µM (active); in assay [11], 0.449 µM (active); with MYC, MYC (gene 4609), 2.26 µM (active); in [13], 2.23 µM (active). Further, the AC50 was 2.08 µM (active) in assay [19], 2.43 µM (active) in assay [15], 1.85 µM (active) in assay [16] and 0.309 µM (active) in assay [18]. In addition, the call in [7], in [12], in assay [14] and in assay [17] was inactive.
Turning to `COc1cc(C=O)ccc1O`, the compound was called inactive in assay [1], in assay [2], in assay [3], in assay [4], in assay [5] and in [6]. Moreover, the result in assay [7], in assay [8], in assay [9], in assay [10], in assay [11] and in assay [12] was inactive. Further, the outcome was “inactive” in the assay with MYC, MYC (gene 4609); “inactive” in assay [13]; “inactive” in assay [14]; “inactive” in assay [19]; “inactive” in assay [15]; “inactive” in [16]. The compound was called inactive in assay [17] and in [18].

A word on the AC50: it is the midpoint of the concentration-response curve, whichever way the signal moves.
